VDR inhibitor: vitamin D3 receptor (human) inhibition. P11473. VDR-SRC2-3 peptide fluorescence polarization, 2 h. Potency, µM, for inactives: max response, negative = inhibition, usual class: inhibitors. actives 0.93% (n = 400,000); also: potency is read from the fitted curve at half-maximal effect
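The screen uses fluorescence polarization to detect compounds that interfere with recruitment of the SRC2-3 coactivator peptide to VDR; plates are read after 2 h at room temperature.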
PI4K2A block: blocks human PI4K2A kinase activity. actives 0.13% (n = 420,000). AID 1346378. activity change, negative = inhibition, % at 76.9 µM. purified PI4K2A, ADP-Glo luminescence, 1 h; hits give low values. Q9BTU6; in the data active = activity change below about -50%; inconclusive = mostly about -30% to -49%;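 also: -100% = wells without enzyme as full effect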
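In this quantitative HTS, ADP production by PI4K2A was quantified luminescently after 1 h at ambient temperature; 100 microM adenosine served as plate-quality control.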
GLS inhibitor: blocks human kidney-isoform glutaminase activity; Potency, µM (top dose mostly 45.5 µM), inactives show at the top dose activity change, negative = inhibition, most hits filed as inhibitors; actives 0.21% (n = 410,000); O94925; GLS enzymatic activity, qHTS titration; also: potency is read from the fitted curve at half-maximal effect
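Glutamate formation by hKGA was monitored fluorometrically using coupled glutamate oxidase, HRP and Amplex Red. Substrate was added as 1 mM L-glutamine solution; incubation was 30 min at RT after an initial read.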
PLK1 PBD inh: PLK1 (human) polo-box domain binding inhibition. P53350. actives 2.8% (n = 360,000). Potency, µM, without a hit: max response, negative = inhibition, actives largely listed as inhibitors. Plk1 PBD binding of FITC phosphopeptide, fluorescence polarization; also: potency is read from the fitted curve at half-maximal effect; series mostly up to about 57 µM; nearly all actives have a fitted effect of over 65% in size
Target sequence (P53350 whole entry, looked up, the tested form may be a part): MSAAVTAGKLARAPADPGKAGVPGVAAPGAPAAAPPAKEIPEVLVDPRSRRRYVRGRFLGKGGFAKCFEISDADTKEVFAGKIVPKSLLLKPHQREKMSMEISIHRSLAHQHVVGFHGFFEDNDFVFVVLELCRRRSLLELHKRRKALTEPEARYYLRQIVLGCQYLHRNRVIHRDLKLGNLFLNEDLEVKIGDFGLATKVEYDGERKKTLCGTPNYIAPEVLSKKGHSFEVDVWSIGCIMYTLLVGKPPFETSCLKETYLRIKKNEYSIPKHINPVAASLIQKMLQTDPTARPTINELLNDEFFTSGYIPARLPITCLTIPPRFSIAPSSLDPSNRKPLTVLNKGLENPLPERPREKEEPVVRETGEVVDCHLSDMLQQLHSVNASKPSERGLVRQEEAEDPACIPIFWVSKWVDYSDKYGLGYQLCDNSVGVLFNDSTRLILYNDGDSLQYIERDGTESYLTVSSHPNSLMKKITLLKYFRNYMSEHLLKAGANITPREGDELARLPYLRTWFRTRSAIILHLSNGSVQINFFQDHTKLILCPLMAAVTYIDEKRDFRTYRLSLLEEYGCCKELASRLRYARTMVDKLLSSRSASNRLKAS
KAT2A inh: GCN5L2 (KAT2A) acetyltransferase inhibition. Q92830. GCN5L2 HAT assay, ThioGlo1 CoA-SH fluorescence. actives 0.21% (n = 390,000). Potency, µM (titrated, usually from 58.9 µM), for the others: at the top dose activity change, negative = inhibition, most hits filed as inhibitors; also: potency is read from the fitted curve at half-maximal effect
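Titration-based screen in which CoA formation is detected via maleimide probe ThioGlo1 (50uM) turning fluorescent on thiol reaction; substrates H3(1-25) 75uM and acetyl-CoA 70uM, GCN5L2 20nM, 20 min incubation at room temperature.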
Starred values were filed as active, the others as inactive; u = inconclusive; x = not tested or not shown. This is a sample that favours compounds with a hit; in the whole collection about 3.1% have one here. Unless noted, calls follow the shape of the dose curve; as a rule, active = well fitted curve in the direction sought with a large enough effect; inconclusive = small, poorly fitted or top-dose-only effect, or another doubt; inactive = no such curve, though single readings can be large; an effect the other way counts as inactive or inconclusive. Unless noted, % is scaled to controls: 0 for no effect and ±100 for the full control effect.

SMILES	VDR inhibitor	PI4K2A block	GLS inhibitor	PLK1 PBD inh	KAT2A inh
O=C(Nc1ccccc1)c1ccc[nH]1	u	-1.0	34.4%	18.9µM*	1.5%
CC(=O)OCC1OC(n2ccc3ccccc32)C(OC(C)=O)C(OC(C)=O)C1OC(C)=O (stereo unspecified)	-3.4%	-14.8	59.8%	26.7µM*	-15.4%
CCOc1ccc(C=Nn2c(-c3ccc(F)cc3)n[nH]c2=S)cc1	x	-2.8	x	x	x
Cc1c(Nc2cc(Cl)c3nonc3c2[N+](=O)[O-])c(=O)n(-c2ccccc2)n1C	u	u	0.0%	1.19µM*	-17.9%
COc1ccc(OCC(=O)Nc2c(C(=O)N3CCN(C)CC3)oc3ccccc23)cc1	-29.7%	2.2	0.1%	29.9µM*	-15.3%
Cc1ccccc1-c1cncnc1Nc1ccccc1	44.7µM*	x	x	x	-28.4%
CCCn1c(SCC(=O)N2CCCCC2)nnc1C(C)C	79.4µM*	-5.5	2.0%	10.6µM*	-4.6%
CC(SCc1cc(=O)n2c([nH]c3ccccc32)c1C#N)C(=O)O (stereo unspecified)	79.4µM*	-0.7	u	13.4µM*	-1.5%
COc1ccc(CC(=O)NNC(=O)CCC(=O)Nc2cc(C)ccc2C)cc1	89.1µM*	-1.5	0.6%	u	-7.4%
CC1=C(C(=O)O)N2C(=O)C(NC(=O)c3ccc(F)cc3)C2SC1 (stereo unspecified)	-18.6%	-3.1	-2.6%	23.8µM*	-20.9%
CN(C(=O)CSc1nc2c(c(=O)[nH]1)CCCC2)C1CCCCC1	-11.9%	2.1	8.7%	26.7µM*	-5.5%
CCOc1ccc(-n2c(SCC(=O)Nc3ccc4cn[nH]c4c3)nnc2-c2ccncc2)cc1	x	4.8	x	x	x
COc1cccc(CN2CCN(C(=O)c3ccco3)CC2)c1OC	14.1%	7.6	-2.6%	-4.0%	x
CN1C2=N[C@@H](c3ccccc3)CC(=O)N2/C(=C\c2ccccc2)[C@H]1c1ccccc1	x	-1.4	x	x	x
COc1ccccc1CNC(=O)C(CC(C)C)N1Cc2ccccc2C1=O (stereo unspecified)	-3.6%	-2.5	4.1%	x	-0.4%
OC[C@@H]1[C@@H](c2ccc(Cl)cc2)C(c2ccccc2)=NN1c1ccccc1	u	-3.2	5.0%	-5.3%	u
COc1cc(/C=C/C(=O)OCC(=O)Nc2ccc(C)c(S(=O)(=O)N3CCCCC3)c2)ccc1O	u	-12.4	u	7.52µM*	-8.3%
N#CCC[C@@H]1CC[C@]2(CCCN(S(=O)(=O)c3ccccc3)C2)O1	x	1.1	x	x	x
CCCn1c(-c2ccc(OC)cc2)nc2c(=O)n(C)c(=O)[nH]c21	4.4%	0.1	-0.9%	-0.7%	-2.7%
Cc1onc(-c2ccccc2Cl)c1C(=O)Oc1cc(N)n(S(=O)(=O)c2ccc(F)cc2)n1	7.4%	55.9	-3.1%	0.9%	-25.6%
c1nc(NC2CCNCC2)c2cc(-c3ccoc3)ccc2n1	20µM*	x	x	x	20µM*
COC(=O)c1cc(S(=O)(=O)N2CCN(c3ccccc3F)CC2)c[nH]1	-4.7%	10.1	-2.9%	-14.0%	-4.9%
O=C(O)CC1S/C(=N/N=C/c2ccc(-c3ccc(Cl)c([N+](=O)[O-])c3)o2)NC1=O (stereo unspecified)	-5.8%	-2.2	1.6%	-20.2%	-4.8%
CCOc1ccc(C(=O)CCC(=O)N(CC)CC(=O)NCc2cccs2)cc1	-6.4%	4.5	7.3%	-7.2%	-17.5%
O=C1SC(SCc2ccccc2Cl)=N/C1=C\c1ccc(C(=O)O)cc1	u	-1.1	u	16.8µM*	-8.5%
SMILES	VDR inhibitor	PI4K2A block	GLS inhibitor	PLK1 PBD inh	KAT2A inh
Cc1sc2ncnc(Nc3ccccc3)c2c1C	-11.5%	-15.7	15.9%	26.7µM*	1.6%
CCOc1ccc(NC(=O)CSc2nccn2-c2cccc(C)c2C)cc1	4.7%	-1.5	-2.5%	x	-2.5%
O=C1NN(c2cccc(Br)c2)C(=O)/C1=C/c1ccc(-c2cc([N+](=O)[O-])ccc2O)o1	-16.0%	1.3	-14.2%	18.9µM*	-5.9%
O=C1NC2(CCCCC2)C(=O)N1/N=C/c1ccc(O)cc1O	-26.1%	16.7	20.1%	21.2µM*	-1.7%
CCc1ccc([C@@H]2CC=C(C(=O)O)[C@H](c3cccc(Cl)c3)N2S(=O)(=O)c2ccc(C)cc2)cc1	-26.4%	1.1	69.4%	21.2µM*	u
CC1=C(c2ccc(NN=C(C#N)C#N)cc2)NNC(=O)C1	20µM*	x	22.0%	x	-12.1%
Oc1ccccc1Nc1ccccn1	-4.9%	2.1	12.6µM*	5.7%	-4.7%
CC(C)C1NC(=S)N(C2CCCCC2)C1=O (stereo unspecified)	-1.9%	-5.5	6.5%	-11.7%	3.5%
CCC(=O)Nc1sc2c(c1C(=O)Nc1ccccc1C)CCC(C)C2 (stereo unspecified)	9.9%	-1.3	-4.3%	x	-6.7%
CN(CCc1ccccn1)C(=O)Cn1nc(-c2ccccc2)ccc1=O	x	-0.8	x	x	x
COC(=O)[C@]12C[C@H](CC(=O)NCc3cccc(C(F)(F)F)c3)C(=O)N(Cc3ccc4c(c3)OCO4)C1=C[C@H](C(C)C)O[C@@H]2C1CC1	x	-1.4	x	x	x
CCOc1ccc(-n2c(SCC(=O)Nc3ccc(OCc4ccccc4)cc3)nnc2-c2ccc(Cl)cc2)cc1	x	-1.1	x	x	x
COCCn1c(C)cc(C2=NNC(=Nc3ccc(OC)cc3)SC2)c1C	-14.8%	-0.7	12.9%	u	-1.4%
CC(C)C[C@H](NC(=O)[C@H](Cc1cnc[nH]1)NC(=O)[C@@H](N)Cc1cnc[nH]1)C(=O)NCC(=O)NCC(=O)N[C@@H](C)C(=O)N[C@@H](CCCCN)C(=O)N[C@@H](CCC(N)=O)C(=O)N[C@@H](C)C(=O)NCC(=O)N[C@@H](CC(=O)O)C(=O)N[C@H](C(=O)O)C(C)C	10.0%	x	x	x	-11.5%
Cc1ccc(S(=O)(=O)n2c3ccc(Cl)cc3c3nc(C)sc32)cc1	-13.5%	0.4	5.6%	26.7µM*	-9.1%
COC(=O)[C@]12C[C@H](CC(=O)NCc3ccccc3)C(=O)N(Cc3cccc4ccccc34)C1=C[C@H](C(C)(C)C)O[C@@H]2C	x	-5.6	x	x	x
COc1ccccc1NC(=O)Cn1c(=O)c(CNc2ccc(C)cc2)cc2cc3c(cc21)OCCO3	-0.4%	1.5	u	x	-6.6%
CN1CCN(NC(=O)c2ccc(Br)s2)CC1	u	-2.1	41.9%	29.9µM*	-4.7%
Cc1nc(N=Nc2cc([N+](=O)[O-])ccc2Cl)c(COP(=O)(O)O)c(C=O)c1O	44.7µM*	x	x	x	u
CC(=O)n1cc(N(C(=O)CCl)c2ccc([N+](=O)[O-])cc2)c2ccccc21	22.4µM*	26.3	-12.1%	-24.0%	-3.2%
C=CCNC(=O)c1sc(=S)n(-c2ccc(C(=O)OCC)cc2)c1N	u	-0.4	-2.1%	21.2µM*	-8.0%
N#CCC[C@H]1CC[C@]2(CCCN(C(=O)c3ccccc3)C2)O1	x	-0.4	x	x	x
C=CCN(C(=O)CCC(=O)Nc1cc(C)on1)C(C(=O)NC1CCCC1)c1cccnc1 (stereo unspecified)	15.5%	-2.9	7.8%	-7.3%	-9.5%
